# Hits are enriched below; roughly 7.5% of the tested compounds scored in any of these assays.
# NPC1 prom act: qHTS Assay for NPC1 Promoter Activators | Huh7 NPC1 promoter luciferase reporter, 24 h | Potency, µM (doses to about 9.22 µM), for inactives: at the top dose activation, actives largely listed as activators | hit rate 2.4% among 320,000 | AID 485313, 2010; also: % of control where 0% means no effect; nearly all actives have a fitted effect of over 60% in size
#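 Luciferase expression driven by the NPC1 promoter was measured in stably transfected Huh7 cells after a 24 h compound incubation, using a luciferase reagent and a luminescence read.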
# FLuc counter: qHTS profiling assay for firefly luciferase inhibitor/activator using purifed enzyme and Km concentrations of substrates (counterscreen for miR-21 project). Luciferin 4-monooxygenase (Photinus pyralis), P08659. hit rate 6.9% among 360,000. Potency, µM (doses to about 57.5 µM), inactives show at the top dose activity change, negative = inhibition, most hits filed as inhibitors. purified FLuc, Km substrates, luminescence inhibition. AID 588342, 2011;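 also: plate controls were vehicle for no effect and reference inhibitor for full effect; nearly all actives have a fitted effect of over 55% in size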
# Target sequence (P08659 whole entry, looked up): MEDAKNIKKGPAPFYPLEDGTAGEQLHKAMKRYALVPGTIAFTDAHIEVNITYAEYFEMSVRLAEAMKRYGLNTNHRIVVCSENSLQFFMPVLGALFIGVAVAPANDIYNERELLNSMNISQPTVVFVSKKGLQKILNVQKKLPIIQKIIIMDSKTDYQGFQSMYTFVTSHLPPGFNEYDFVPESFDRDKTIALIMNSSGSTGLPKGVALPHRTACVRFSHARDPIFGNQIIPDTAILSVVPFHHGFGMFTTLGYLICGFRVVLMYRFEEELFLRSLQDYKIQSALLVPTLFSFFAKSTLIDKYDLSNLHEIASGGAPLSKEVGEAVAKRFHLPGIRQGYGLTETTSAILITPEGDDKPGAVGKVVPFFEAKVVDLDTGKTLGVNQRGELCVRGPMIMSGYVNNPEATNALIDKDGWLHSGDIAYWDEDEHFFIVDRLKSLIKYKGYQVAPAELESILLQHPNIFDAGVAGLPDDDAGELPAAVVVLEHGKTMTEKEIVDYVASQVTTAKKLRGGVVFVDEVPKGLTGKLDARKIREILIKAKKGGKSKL
#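 Purified P. pyralis luciferase (10nM final) with 10uM D-luciferin and 10uM ATP (Km levels) in 50mM Tris acetate pH 7.5, 10mM Mg acetate, 0.01% Tween-20, 0.05% BSA; qHTS 6-point titration, ~60 µM downward; luminescence read.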
# ELG1 genotoxic: qHTS screen for small molecules that induce genotoxicity in human embryonic kidney (HEK293T) cells expressing luciferase-tagged ELG1; HEK293T ELG1-luciferase reporter, luminescence, 16 h; Potency, µM (doses to about 46 µM), for inactives: at the highest dose activity change, positive = activation, hits mostly activators; hit rate 1.3% among 330,000; also: % of control where 0% means no effect; nearly all actives have a fitted effect of over 60% in size
#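 Genotoxicity was scored as increased ELG1-luciferase reporter signal, measured by ONE-Glo luminescence (30 min, room temperature). Compound or vehicle exposure of the HEK293T reporter cells lasted 16 hr at 37°C.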
# Luc counter: Counterscreen for Luciferase (Kinase-Glo TM) Inhibition; Kinase-Glo luciferase, ATP luminescence, 8 min; Luciferin 4-monooxygenase (Photuris pensylvanica), Q27757; hit rate 0.28% among 200,000; Potency, µM (series often up to 38.3 µM), without a hit: top-dose activity change, negative = inhibition, actives largely listed as inhibitors; AID 1379, 2008; also: % is scaled to controls: 0 for no effect and ±100 for the full control effect; nearly all actives have a fitted effect of over 60% in size
#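 Substrate mix (final 50 mM imidazole pH 7.2, 50 mM KCl, 7 mM MgCl2, 10 uM ATP, 0.01% Tween 20, 0.05% BSA) plus pin-tool compound, then Kinase-Glo detection mix; 8 min ambient, luminescence read.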
# SMN2 splice up: qHTS Assay for Enhancers of SMN2 Splice Variant Expression; HEK293 SMN2-luciferase splicing reporter, luminescence, 30-36 h; Potency, µM (top dose mostly 46.1 µM), without a hit: at the top dose activity change, positive = activation, hits mostly activators; hit rate 2.8% among 210,000; also: % of control where 0% means no effect; nearly all actives have a fitted effect of over 55% in size
#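 qHTS luciferase splicing reporter: luminescence rises when SMN2 exon 7 is included in transfected HEK293 cells. Compound exposure lasted 30-36 h at 37C, with 4.5 mM final sodium butyrate as control, followed by a ONE-Glo read.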
# Rab9 promoter act: qHTS Assay for Rab9 Promoter Activators; Huh7 Rab9 promoter-luciferase reporter, luminescence, 24 h; Potency, µM (titrated, usually from 9.22 µM), inactives show at the highest dose activation, negative = inhibition, hits mostly activators; hit rate 2.8% among 320,000; also: % of control where 0% means no effect; nearly all actives have a fitted effect of over 60% in size
#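 Cell-based reporter: Huh7 stable for Rab9 promoter-driven luciferase, plated in reduced-serum medium with 10% FBS at 1500 cells/well, compound-treated 24 h at 37 °C, luminescence read after 10 min reagent.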
# The depositor's hits bear a star; ? = inconclusive; · = no result shown; [ ] = dose if it differs, or a comment. Calls follow the shape of the dose curve; as a rule, active = well fitted curve in the direction sought with a large enough effect; inconclusive = small, poorly fitted or top-dose-only effect, or another doubt; inactive = no such curve, though single readings can be large; an effect the other way counts as inactive or inconclusive. Potency is read from the fitted curve at half-maximal effect.
SMILES,NPC1 prom act,FLuc counter,ELG1 genotoxic,Luc counter,SMN2 splice up,Rab9 promoter act
Cc1ccccc1NC(=O)COc1ccc2c(c1)OC(C)(C)CC2=O,?,23.9µM*,13.5%,·,·,?
O=C(CCCc1cccs1)Nc1nc2c(s1)CCCC2,?,23.9µM*,?,-1.1%,15.8µM*,?
O=C(O)COCc1nc2ccccc2s1,-0.1%,2.5%,-2.0%,·,·,-2.9%
Cc1cccc(OCC(=O)N2CCC(c3ccccc3)C2)c1 (stereo unspecified),3.16µM*,13.5µM*,20.6µM*,0.7%,15.8µM*,2.82µM*
Cc1ccc(CN(C)C(=O)c2cc(COc3ccc(F)cc3Cl)on2)o1,14.1%,21.3µM*,9.4%,-2.5%,·,14.3%
COc1cccc(N2CC(NC(=O)C3CC3)CC2=O)c1 (stereo unspecified),·,-2.4%,·,·,·,·
O=C1c2ccccc2NC(c2ccccc2O)N1c1ccc(F)cc1 (stereo unspecified),3.98µM*,-13.8%,?,·,·,3.98µM*
CCN(CC)C(=O)N1c2ccccc2C=Cc2ccccc21,-3.9%,1.0%,-10.3%,0.2%,3.98µM*,5.4%
CCn1c(SCC(=O)OC)nc2cc(S(=O)(=O)N3CCOCC3)ccc21,-3.8%,6.7%,11.7%,·,·,-4.0%
COCc1nc(-c2ccc(-c3ccc(C)cc3)nc2OC)no1,17.7%,16.9µM*,14.9%,-1.2%,-2.8%,?
CCc1ccc(C2c3c(n[nH]c3C)C(=O)N2c2ccc(C)cc2)cc1 (stereo unspecified),·,?,·,·,24.8%,·
CCC(=O)N(C)CCc1cc2c(c(OC)c1/C=N/NC(=O)c1ccccc1O)OCO2,-1.6%,-19.4%,1.7%,0.0%,-15.4%,-9.2%
COC(=O)c1ccc(-c2noc(CN3C[C@H]4CC[C@H]3C4)n2)cc1,?,21.3µM*,?,·,·,?
CCc1nn(CC(=O)NCc2ccco2)c(=O)c2cc3c(OC)cccc3n12,·,-3.0%,·,·,-2.1%,·
O=c1cc(-c2ccccc2)oc2cc(O)c(O)c(O)c12,·,·,?,0.7%,?,·
O=C(CSc1nnc2ccccn12)NNC(=O)c1ccccc1F,·,·,11.3%,·,·,·
O=C(CN1C(=O)NC2(CCCC2)C1=O)OCc1c(F)cccc1Cl,-3.3%,1.4%,3.0%,·,·,11.6%
COc1ccc(N2CCN(C(c3cccs3)C(C)NC(=O)C(=O)N3CCCCC3)CC2)cc1 (stereo unspecified),-3.0%,3.5%,0.8%,·,·,-3.2%
CCOC(=O)C1(Cc2ccc(Cl)cc2)CCN(C(=O)c2cc(C)nc(C)n2)CC1,-3.0%,0.3%,0.0%,6.2%,·,-0.7%
O=C1/C(=C\c2cccnc2)CCc2ccccc21,-7.1%,6.01µM*,11.8%,·,·,4.2%
C/C(=N\Nc1nc2ccccc2[nH]1)c1ccc(C)o1,22.0%,10.7µM*,?,-4.0%,17.8µM*,?
CCOc1ccccc1CNC(=O)CCn1c(=O)c2cccn2c2ccc(F)cc21,·,1.5%,·,·,·,·
CC1CCc2c(sc(NC(=O)c3ccccc3C(=O)O)c2C#N)C1 (stereo unspecified),?,21.3µM*,?,1.2%,·,?
CC(=O)c1ccc(NC(=O)CCc2c(C)nc3cc(-c4ccc(Cl)cc4)nn3c2C)cc1,·,16.9µM*,·,·,-20.7%,·
CN(C)/C=N/C(=S)Nc1ccc(Cl)cc1,29.9%,13.5µM*,?,-2.2%,11.2µM*,?
SMILES,NPC1 prom act,FLuc counter,ELG1 genotoxic,Luc counter,SMN2 splice up,Rab9 promoter act
c1ccc(CCCc2nc(-c3ccccn3)no2)cc1,2.82µM*,16.9µM*,?,-0.2%,20µM*,2.24µM*
CCOc1ccccc1C(=O)Nc1nccs1,0.9%,-6.4%,2.6%,1.3%,-1.5%,-1.1%
O=C(/C=C/c1ccc2c(c1)OCO2)NC1CCCC1,3.9%,15.1µM*,15.0%,·,·,0.1%
CCOc1ccc(-c2cccc(NC(=O)COc3ccc(Cl)cc3)c2)nn1,8.7%,13.5µM*,-2.6%,·,·,9.6%
COc1ccc(NC(=O)COc2ccccc2Cc2ccccc2)cc1S(=O)(=O)N1CCOCC1,0.0%,-0.3%,-2.5%,·,·,-7.8%
CCc1ccccc1N(CC(=O)NC(C)(C)CC)C(=O)CCC(=O)Nc1nccs1,1.2%,1.9%,-4.6%,·,·,0.1%
CCCN=C(N)NCCC[C@H](N)C(=O)O,·,·,·,0.9%,·,·
COc1ccc(/C=C2/C(=O)C(C)(C(C)C)CCC2C)cc1 (stereo unspecified),4.4%,-26.4%,1.2%,·,·,9.7%
O=C(CCc1nc2ccccc2s1)OCc1ccccc1,-1.0%,-18.3%,-0.4%,2.5%,-9.7%,9.1%
CC1(C)CC(=O)C(N=Nc2ccc(-c3ccccc3)cc2)=C(O)C1,5.4%,2.13µM*,?,-1.1%,18.3%,14.9%
O=C(Nc1nc(-c2ccc(F)c(F)c2)cs1)C1=COCCO1,19.8%,?,4.1%,·,·,?
CCCCN1CCc2c([nH]c3ccccc23)C1=O,?,-2.8%[2.3 µM],?,-2.2%,?,2.51µM*
COc1ccc(-c2noc(-c3cccc(OC)c3OC)n2)cc1,·,2.39µM*,·,·,12.6µM*,·
Cc1ccnc(NC(=O)c2ccc3c(c2)OCO3)c1,0.501µM*,2.13µM*,?,12.6µM*,·,0.447µM*
CCNC(=O)c1ccc(CSc2nc3cccnc3n2Cc2ccc(OC)cc2)cc1,·,21.3µM*,·,·,·,·
Cc1ccc(C)n1-c1ccc(C(=O)N/N=C/c2ccncc2)cc1,-5.7%,-6.6%,14.6%,-2.9%,14.7%,-1.5%
Cc1ccc(C(=O)Nc2ccc3c(c2)CCC3)o1,3.16µM*,4.26µM*,3.26µM*,12.6µM*,4.47µM*,2.82µM*
Cc1ccc(C(=O)NNC(=O)c2n[nH]c(=O)c3ccccc23)cc1C,17.4%,?,4.2%,·,·,19.4%
COCCn1c(C)cc(C(=O)COC(=O)CNC(=O)c2ccccc2)c1C,-1.7%,?,10.8%,2.7%,3.3%,-3.7%
CC(C(=O)c1ccc(Br)cc1)[n+]1cccc2ccccc21 (stereo unspecified),1.7%,2.4%,-12.8%,·,·,-3.4%
COc1cc2cc(C)c(SCC(=O)N3CCOCC3)nc2cc1OC,-0.7%,-1.9%,6.0%,·,·,-3.3%
CCCCOc1ccc(C(=O)N/C(=C/C=C/c2ccccc2)C(=O)O)cc1,-0.2%,15.1µM*,3.6%,1.9%,5.2%,-2.2%
CCc1ccc(-n2c(SCC(=O)NC(C)CC)nc3n[nH]c(C)c3c2=N)cc1 (stereo unspecified),·,-5.3%,·,·,·,·
Cc1coc2c1c(C)cc1oc(=O)c(CC(=O)NCC(=O)O)c(C)c12,-3.6%,?,2.6%,·,·,-9.9%

# Bioassay records as filed in PubChem.
